Laboratory results as given in PubChem BioAssay AID624405 (Broad Institute, 2012).
In all, about 1,900 compounds went through this assay and about 250 (13%) were called active. Inconclusive results (about 4%) are left out.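 How the source made its calls: active means fitted curve reaches 40% rescue activity at or below the top valid dose, in every test run; inconclusive means test runs disagree, some active and some inactive; inactive means every run misses the threshold or moves the wrong way.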 Only a sample is shown. Entries with a potency or affinity are not part of this list.

test: suppressors of statin myotoxicity in myotubes, dose response, cell-based, C2C12 myotubes, ATP luminescence, cherry pick (AID 624405); conditions: C2C12 myotubes + simvastatin, 48 h, scaled: DMSO wells 0, geranylgeraniol wells 100; series mostly up to 19.5 µM;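 further: myotubes are challenged with simvastatin at 10 µM to lower ATP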

Structure (SMILES)	outcome
COc1ccc2cc(C(=O)O)n(CC(=O)c3ccccc3)c2c1	inactive
COc1ccc(NC(=O)CSc2nnc(-c3ccccc3Cl)n2Cc2ccco2)c(OC)c1	inactive
CCC(CC)C(=O)c1c[nH]c(C(=O)NCC2CCCO2)c1 (stereo unspecified)	inactive
CN1C[C@H]2[C@@H](c3ccccc31)[C@H](CO)N2Cc1ccccc1	inactive
O=C(c1ccc(F)cc1)N1CCC(N2CCCCCC2)CC1	inactive
CCc1cccc(NS(=O)(=O)c2ccc(-n3cccn3)cc2)c1	inactive
Cc1ccc(NS(=O)(=O)c2ccc(-n3cccn3)cc2)cc1Cl	inactive
Cc1ccc(C)c(NS(=O)(=O)c2ccc(-n3cccn3)cc2)c1	inactive
CC(C)c1ccc(NS(=O)(=O)c2ccc(-n3cccn3)cc2)cc1	inactive
COc1ccc(C#Cc2cnc3c(c2)C(=O)N([C@H](C)CO)C[C@H](C)[C@@H](CN(C)C(=O)Nc2cccc(OC)c2)O3)cc1	inactive
COc1cc(C(=O)OCCN2CCOCC2)ccc1O	inactive
C[C@@H]1CN([C@@H](C)CO)C(=O)c2cccc(NC(=O)C3CCCCC3)c2O[C@@H]1CN(C)S(=O)(=O)c1ccc(Cl)cc1	inactive
C[C@H](CO)N1C[C@H](C)[C@H](CN(C)S(C)(=O)=O)OCCCC[C@H](C)Oc2ccc(NS(=O)(=O)c3ccc(F)cc3)cc2C1=O	inactive
COc1ccc(-c2cnc3c(c2)C(=O)N([C@H](C)CO)C[C@H](C)[C@H](CN(C)S(=O)(=O)c2ccc(F)cc2)O3)cc1	inactive
Cc1[nH]nc2c1C(c1ccsc1)C(C#N)=C(N)O2 (stereo unspecified)	inactive
OC[C@H]1[C@H]2c3ccccc3NC[C@H]2N1Cc1ccccc1Cl	inactive
CCC(CC)C(=O)Nc1cccc(/C(C)=N/NC(=O)c2ccccc2Cl)c1	inactive
COc1cc(OC)cc(C(=O)Nc2ccccc2C(=O)N2CCCC2)c1	inactive
O=C(NCc1ccncc1)Nc1ccccc1Cl	inactive
C[C@@H]1CN([C@@H](C)CO)C(=O)Cc2cc(NS(=O)(=O)c3ccc(Cl)cc3)ccc2O[C@@H]1CN(C)Cc1ccc(C(F)(F)F)cc1	inactive
C[C@@H]1CN([C@@H](C)CO)C(=O)c2cccc(NS(=O)(=O)c3ccccc3)c2O[C@@H]1CN(C)S(=O)(=O)c1cccs1	inactive
O=C(Cn1cnc2c(nnn2Cc2ccc(F)cc2)c1=O)NC1CCCC1	inactive
O=C1c2ccccc2NC(c2cccc(F)c2)N1Cc1ccco1 (stereo unspecified)	inactive
C[C@H](CO)N1C[C@H](C)[C@@H](CN(C)S(=O)(=O)c2cccs2)OCCCC[C@H](C)Oc2ccc(NC(=O)Nc3ccc(F)cc3)cc2C1=O	inactive
CCc1ccc(C(O)(CC(C)C)C(CN2CCOCC2)c2ccccc2)cc1 (stereo unspecified)	inactive
N#CC(c1ccc(Cl)cc1)c1ccc(Cl)nn1 (stereo unspecified)	inactive

Structure (SMILES)	outcome
Cc1cc(C)n(CC(=O)N2c3ccccc3Sc3ccccc32)n1	inactive
O=C(COC(=O)Cc1ccccc1F)NCc1ccc(Cl)cc1	inactive
CCOC(=O)C(C)C1(O)c2ccccc2-c2ncccc21 (stereo unspecified)	inactive
CN1C[C@H]2[C@@H](c3ccccc31)[C@@H](CO)N2Cc1ccccc1	inactive
CC(=O)N1c2ccc(S(=O)(=O)NCCC(=O)NCCc3ccc(C)cc3)cc2CC1C (stereo unspecified)	inactive
CCOc1ccc(N(CC(=O)NCc2ccco2)S(=O)(=O)c2ccc(OC)c(OC)c2)cc1	inactive
Nc1nnc(-c2ccccc2)c(-c2ccccc2)n1	inactive
O=S(=O)(NC1=NCCC1)c1ccc(F)cc1	inactive
C[C@@H]1CCCCO[C@@H](CN(C)S(=O)(=O)c2cccs2)[C@@H](C)CN([C@@H](C)CO)C(=O)c2cc(NC(=O)Nc3ccc(F)cc3)ccc2O1	inactive
C[C@@H]1CCCCO[C@H](CN(C)C(=O)NC2CCCCC2)[C@H](C)CN([C@@H](C)CO)C(=O)c2cc(NS(=O)(=O)c3cccs3)ccc2O1	inactive
Cc1cc(S(=O)(=O)Nc2nc(CN3CCOCC3)nc3sc4c(c23)CCCC4)ccc1F	inactive
C[C@H]1CN([C@@H](C)CO)C(=O)Cc2cc(NC(=O)Cc3ccccc3)ccc2O[C@@H]1CN(C)Cc1ccc(Cl)c(Cl)c1	inactive
C[C@H]1CN([C@@H](C)CO)C(=O)Cc2cc(NC(=O)CCCCCC(=O)Nc3ccccc3N)ccc2O[C@@H]1CN(C)Cc1ccc(Cl)c(Cl)c1	inactive
CC1CCCCN1S(=O)(=O)c1ccc(C(=O)Nc2sccc2C(N)=O)cc1 (stereo unspecified)	inactive
O=C(CNC(=O)c1ccc(Br)cc1)N/N=C/c1cccnc1	inactive
C[C@@H]1CCCCO[C@@H](CN(C)CC2CCCCC2)[C@@H](C)CN([C@H](C)CO)C(=O)c2cc(NC(=O)Nc3ccc4c(c3)OCO4)ccc2O1	inactive
C[C@@H]1CN([C@@H](C)CO)C(=O)c2cc(NC(=O)Nc3ccc(C(F)(F)F)cc3)ccc2O[C@@H]1CN(C)Cc1ccc(C(=O)Nc2ccccc2N)cc1	inactive
C[C@@H]1CN([C@H](C)CO)C(=O)c2cccc(NC(=O)c3nc4ccccc4s3)c2O[C@@H]1CN(C)C(=O)Nc1cccc2ccccc12	inactive
C[C@H]1CN([C@@H](C)CO)C(=O)c2cc(NC(=O)Nc3ccc(C(F)(F)F)cc3)ccc2O[C@H]1CN(C)Cc1ccc(C(=O)Nc2ccccc2N)cc1	inactive
C[C@@H]1CN([C@@H](C)CO)C(=O)c2cccc(NC(=O)c3nc4ccccc4s3)c2O[C@H]1CN(C)Cc1ccc(C(=O)Nc2ccccc2N)cc1	inactive
C[C@@H]1CN([C@H](C)CO)C(=O)c2cccc(NC(=O)C3CCOCC3)c2O[C@@H]1CN(C)Cc1ccc(C(=O)Nc2ccccc2N)cc1	inactive
C[C@@H]1CN([C@H](C)CO)C(=O)c2cc(NC(=O)Nc3ccc(C(F)(F)F)cc3)ccc2O[C@H]1CN(C)Cc1ccc(C(=O)Nc2ccccc2N)cc1	inactive
C[C@H](CO)N1C[C@H](C)[C@H](CN(C)Cc2ccc(C(=O)Nc3ccccc3N)cc2)Oc2ccc(NC(=O)Nc3ccc(C(F)(F)F)cc3)cc2C1=O	inactive
C[C@@H]1CN([C@@H](C)CO)C(=O)c2cccc(NC(=O)Nc3ccccc3)c2O[C@H]1CN(C)Cc1ccc(C(=O)Nc2ccccc2N)cc1	inactive
O=C(O)CCC(C(=O)O)n1c(O)c(C2=c3ccccc3=NC2=O)sc1=S (stereo unspecified)	inactive
